From the supplement of paper PMC11732987, “Enantioselective OTUD7B fragment discovery through chemoproteomics screening and high-throughput optimisation” (Communications Chemistry, 2025)

Columns and labels:
Experiment in all cases: log2 ratio of Biotin-Ahx-Ub-VS probe labelling (compound/DMSO); higher = less target engagement, active = hit call of the paper (q ≤ 0.05, log2 ratio ≤ -1)
Conditions in all cases: treatment time: 3 h
[1] = compound: CCC1N(CCc2sccc12)C(=O)CCl
Outline: (§1)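 Compound at 50 or 200 µM, or DMSO, was applied for 3 h in triplicate to HEK293T lysate (495 µg per sample, Tris/CHAPS/IGEPAL buffer with protease inhibitors), after which Biotin-Ahx-Ub-VS was added at 0.5 µM final for 1 h. The labelled DUBs were pulled down with NeutrAvidin, digested with LysC and trypsin, and run by diaPASEF LC-MS/MS. Ratios are averaged base-two logs of compound over DMSO from median-normalised label-free quantities by unpaired t-test, counting only proteins with at least 2 unique peptides.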

[2] = compound: CN1c2ccccc2C(CS1(=O)=O)NC(=O)CCl
Outline: as §1

[3] = compound: Cl.ClCC(=O)N1CCc2ncncc2C1
Outline: as §1

[4] = compound: Cl.Cn1ncc2C(CCCc12)NC(=O)CCl
Outline: as §1

[5] = compound: ClCC(=O)NC1CCOc2ccccc12
Outline: as §1

[6] = compound: ClCC(=O)NC1CCCc2ccccc12
Outline: (§2)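 HEK293T lysate (495 µg per sample, in Tris/CHAPS/IGEPAL buffer with protease inhibitors) was treated in triplicate with compound over a concentration series or DMSO for 3 h, then with Biotin-Ahx-Ub-VS (0.5 µM final) for 1 h. Labelled DUBs were NeutrAvidin-enriched, digested with LysC and trypsin, and run by diaPASEF LC-MS/MS. Spectronaut label-free protein quantities were global-median-normalised. Values are average log2 ratios compound/DMSO from an unpaired t-test, using proteins with ≥2 unique peptides.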

[7] = compound: ClCC(=O)N[C@@H]1CCCc2ccccc12
Outline: as §2

[8] = compound: ClCC(=O)N[C@H]1CCCc2ccccc12
Outline: as §2

[9] = compound: CCC1N(CCc2cc(OC)c(Cl)cc12)C(=O)CCl
Outline: as §1

[10] = compound: CCCC1N(CCc2cc(OC)c(OC)cc12)C(=O)CCl
Outline: as §1

Measured: log2 ratio of Biotin-Ahx-Ub-VS probe labelling

VCPIP1 (UniProt Q96JH7)
Sequence of UniProt Q96JH7 (Q96JH7 whole entry): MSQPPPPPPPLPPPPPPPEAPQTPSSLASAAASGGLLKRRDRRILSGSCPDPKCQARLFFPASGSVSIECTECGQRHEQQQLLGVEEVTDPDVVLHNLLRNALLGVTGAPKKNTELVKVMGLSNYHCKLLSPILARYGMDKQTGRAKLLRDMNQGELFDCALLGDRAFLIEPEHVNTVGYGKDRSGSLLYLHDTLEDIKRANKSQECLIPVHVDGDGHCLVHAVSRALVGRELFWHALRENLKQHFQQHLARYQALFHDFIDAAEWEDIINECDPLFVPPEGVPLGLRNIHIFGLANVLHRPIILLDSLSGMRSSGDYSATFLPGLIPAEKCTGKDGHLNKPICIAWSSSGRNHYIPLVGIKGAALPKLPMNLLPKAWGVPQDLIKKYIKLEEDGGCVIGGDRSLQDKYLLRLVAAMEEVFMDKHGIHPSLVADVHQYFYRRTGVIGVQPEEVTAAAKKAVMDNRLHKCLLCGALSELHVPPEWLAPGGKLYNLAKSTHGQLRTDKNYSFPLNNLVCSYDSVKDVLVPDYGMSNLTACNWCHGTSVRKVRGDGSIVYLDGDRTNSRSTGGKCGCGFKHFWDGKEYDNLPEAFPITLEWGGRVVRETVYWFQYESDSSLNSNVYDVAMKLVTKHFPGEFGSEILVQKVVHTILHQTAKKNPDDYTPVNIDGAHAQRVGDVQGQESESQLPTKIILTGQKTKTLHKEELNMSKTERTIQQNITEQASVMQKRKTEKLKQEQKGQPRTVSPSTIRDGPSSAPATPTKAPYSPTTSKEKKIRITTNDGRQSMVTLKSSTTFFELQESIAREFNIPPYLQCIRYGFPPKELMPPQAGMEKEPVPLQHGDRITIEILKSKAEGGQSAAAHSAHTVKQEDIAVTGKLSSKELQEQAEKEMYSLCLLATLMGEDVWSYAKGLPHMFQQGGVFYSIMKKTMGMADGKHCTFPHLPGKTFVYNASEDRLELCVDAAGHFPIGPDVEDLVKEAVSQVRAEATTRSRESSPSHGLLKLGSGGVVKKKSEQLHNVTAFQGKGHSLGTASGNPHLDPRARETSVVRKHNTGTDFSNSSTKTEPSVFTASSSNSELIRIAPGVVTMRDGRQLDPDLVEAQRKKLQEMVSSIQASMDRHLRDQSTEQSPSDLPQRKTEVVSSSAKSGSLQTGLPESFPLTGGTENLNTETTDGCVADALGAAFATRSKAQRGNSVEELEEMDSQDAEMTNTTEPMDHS
inactive: [1]; compound concentration: 50uM -0.0812 | [1]; compound concentration: 200uM -0.216 | [2]; compound concentration: 50uM -0.772 | [3]; compound concentration: 50uM -0.0798 | [3]; compound concentration: 200uM -0.257 | [4]; compound concentration: 50uM -0.273 | [4]; compound concentration: 200uM -0.459 | [5]; compound concentration: 50uM -0.59 | [5]; compound concentration: 200uM -0.809 | [6]; compound concentration: 0.78uM -0.0601 | [6]; compound concentration: 1.56uM -0.043 | [6]; compound concentration: 3.13uM -0.312 | [6]; compound concentration: 6.25uM -0.126 | [6]; compound concentration: 12.5uM -0.217 | [6]; compound concentration: 25uM -0.282 | [6]; compound concentration: 50uM -0.514 | [6]; compound concentration: 100uM -0.706 | [7]; compound concentration: 0.78uM -0.284 | [7]; compound concentration: 1.56uM -0.221 | [7]; compound concentration: 3.13uM -0.211 | [7]; compound concentration: 6.25uM -0.266 | [7]; compound concentration: 12.5uM -0.486 | [7]; compound concentration: 25uM -0.463 | [7]; compound concentration: 50uM -0.588 | [7]; compound concentration: 100uM -0.763 | [8]; compound concentration: 0.78uM -0.0679 | [8]; compound concentration: 1.56uM -0.261 | [8]; compound concentration: 3.13uM -0.266 | [8]; compound concentration: 6.25uM -0.105 | [8]; compound concentration: 12.5uM -0.162 | [8]; compound concentration: 25uM -0.176 | [8]; compound concentration: 50uM -0.258 | [8]; compound concentration: 100uM -0.566 | [8]; compound concentration: 200uM -0.808 | [9]; compound concentration: 50uM -0.123 | [9]; compound concentration: 200uM -0.724 | [10]; compound concentration: 50uM -0.514 | [10]; compound concentration: 200uM -0.602
active: [2]; compound concentration: 200uM -1.25 | [6]; compound concentration: 200uM -1.18 | [7]; compound concentration: 200uM -1.11

USP12 (UniProt O75317)
Sequence of UniProt O75317 (O75317 whole entry): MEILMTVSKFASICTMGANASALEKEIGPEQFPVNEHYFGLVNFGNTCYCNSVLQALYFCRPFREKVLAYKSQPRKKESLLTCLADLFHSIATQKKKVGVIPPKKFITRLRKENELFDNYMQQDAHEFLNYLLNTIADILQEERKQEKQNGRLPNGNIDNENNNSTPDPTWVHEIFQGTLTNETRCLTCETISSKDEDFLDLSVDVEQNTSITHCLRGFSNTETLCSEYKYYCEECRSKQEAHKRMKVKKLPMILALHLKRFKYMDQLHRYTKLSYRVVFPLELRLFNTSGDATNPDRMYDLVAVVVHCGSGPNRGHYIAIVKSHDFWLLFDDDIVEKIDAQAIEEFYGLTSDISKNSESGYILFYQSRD
inactive: [1]; compound concentration: 50uM -0.336 | [1]; compound concentration: 200uM -0.364 | [2]; compound concentration: 50uM -0.67 | [2]; compound concentration: 200uM -0.285 | [3]; compound concentration: 50uM -0.414 | [3]; compound concentration: 200uM 0.0587 | [4]; compound concentration: 50uM 0.232 | [4]; compound concentration: 200uM 0.133 | [5]; compound concentration: 50uM -0.0656 | [5]; compound concentration: 200uM -0.128 | [6]; compound concentration: 0.78uM -0.261 | [6]; compound concentration: 1.56uM -0.455 | [6]; compound concentration: 3.13uM -0.802 | [6]; compound concentration: 6.25uM -0.549 | [6]; compound concentration: 12.5uM -0.298 | [6]; compound concentration: 25uM -0.852 | [6]; compound concentration: 50uM -0.524 | [6]; compound concentration: 100uM -0.285 | [6]; compound concentration: 200uM -0.69 | [7]; compound concentration: 0.78uM -0.131 | [7]; compound concentration: 1.56uM 0.0424 | [7]; compound concentration: 3.13uM 0.272 | [7]; compound concentration: 6.25uM 0.0447 | [7]; compound concentration: 12.5uM -0.0347 | [7]; compound concentration: 25uM -0.263 | [7]; compound concentration: 50uM -0.715 | [7]; compound concentration: 100uM -0.0609 | [7]; compound concentration: 200uM -0.175 | [8]; compound concentration: 0.78uM -0.247 | [8]; compound concentration: 1.56uM -0.665
